An excerpt weighted towards active compounds, which were near 7.9% of everything screened.
KB-3-1 cytotox: KB-3-1 parental cell cytotoxicity; KB-3-1 viability, CellTiter-Glo ATP luminescence, 72 h; Potency, µM (titrated, usually from 46.1 µM), actives largely listed as cytotoxic; 400,000 tested, 1.4% active; AID 1347075; also: nearly all actives have a fitted effect of over 60% in size
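Multi-concentration cytotoxicity screen in KB-3-1 cells grown in DMEM lacking phenol red with 10% FBS. After 72 h at 37 °C with compound, ATP-dependent luminescence was recorded.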
KB-V1 MDR tox: kills drug-selected multidrug resistant KB-V1 cells; KB-V1 MDR cells viability, CellTiter-Glo, 72 h; Potency, µM (doses to about 46.1 µM), most hits filed as cytotoxic; 400,000 tested, 3.4% active; AID 1347076; also: nearly all actives have a fitted effect of over 60% in size
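In this primary screen, KB-V1 cells overexpressing P-gp are incubated with library compounds (lowest to highest concentration) for 72 h at 37 degrees C before a luminescent ATP viability read.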
SW480 rereplic: DNA re-replication induction in SW480 cells. SW480 DNA re-replication, Hoechst DNA content imaging, 48 h. Potency, µM (doses to about 46.1 µM), most hits filed as activators. 340,000 tested, 1.8% active; also: nearly all actives have a fitted effect of over 55% in size
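Per well, 250 cells were exposed to pinned compound for 48 hr. Nuclear DNA was visualised with Hoechst (40 min, 37 C) and total object intensity recorded by fluorescence scanning.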
MCF10A rerep: inducers of DNA re-replication in MCF 10A breast cells; 350,000 tested, 2.9% active; Potency, µM (top dose mostly 46.1 µM), most hits filed as activators; MCF 10A DNA re-replication, Hoechst nuclear intensity, 48 h; also: nearly all actives have a fitted effect of over 50% in size
HT1080 IDH1KD tx: toxicity to HT-1080 IDH1 knockdown cells (counter line); HT-1080 IDH1 knockdown viability, ATP luminescence, 48 h; Potency, µM (titrated, usually from 46.1 µM), actives largely listed as cytotoxic; 360,000 tested, 2% active; AID 686971
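Assay cells: HT-1080 with IDH1 knockdown, 750 per well, RPMI/5% FBS. Exposure: 48 h at 37 °C following 2 h pre-incubation. Read: CellTiter-Glo luminescence; fitted concentration-response, curve class assigned.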
HT1080NT lethal: kills 2HG-producing HT-1080-NT fibrosarcoma cells | HT-1080-NT fibrosarcoma viability, CellTiter-Glo ATP luminescence, 48 h | Potency, µM (doses to about 46.1 µM), actives largely listed as cytotoxic | 360,000 tested, 1.6% active;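 also: NT is the 2HG producing partner of a matched IDH1 knockdown line; nearly all actives have a fitted effect of over 55% in size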
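750 cells/well, RPMI + 5% FBS; 2 h settle, compound pin-transfer, 48 h at 37 degrees C. CellTiter-Glo 10 min RT, luminescence. Normalized to DMSO and media-only wells.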
Numbers stand for hits; . = inactive; ? = inconclusive; / = not tested or not shown; [ ] = dose if it differs, or a comment. Calls follow the shape of the dose curve; as a rule, active = well fitted curve in the direction sought with a large enough effect; inconclusive = small, poorly fitted or top-dose-only effect, or another doubt; inactive = no such curve, though single readings can be large; an effect the other way counts as inactive or inconclusive.

SMILES	KB-3-1 cytotox	KB-V1 MDR tox	SW480 rereplic	MCF10A rerep	HT1080 IDH1KD tx	HT1080NT lethal
COc1ccc(N2CC(C(=O)Nc3ccc(S(=O)(=O)Nc4nccs4)cc3)CC2=O)cc1 (configuration not stated)	.	.	.	.	.	.
O=C(NCC1CCCO1)c1cccc(S(=O)(=O)Nc2ccc(SC(F)F)cc2)c1 (configuration not stated)	.	?	.	.	.	.
CC(=O)Nc1sc2c(c1C(c1ccncc1)N1CCOCC1)CCCC2 (configuration not stated)	.	.	.	.	.	.
O=C(CCN1C(=O)c2ccccc2C1=O)N1CCN(Cc2ccc(Cl)cc2Cl)CC1	.	15µM	.	.	.	.
COc1cccc(C(=O)NCCS(=O)(=O)NCc2ccc3c(c2)OCO3)c1	.	18µM	.	.	.	.
O=C(COc1ccc(Cl)cc1Cl)NC1CC1	.	?	/	/	.	.
C(=N\NC(=Nc1ccccc1)c1ccccn1)/c1ccccn1	?	16.4µM	?	?	.	.
O=C(NN=C1CCCCCC1)c1cc(-c2ccccc2)nc2ccccc12	?	.	.	16.4µM	?	.
CC(C)C1CC(CCNCc2ccc3c(c2)OCO3)(c2ccccc2)CCO1 (configuration not stated)	?	?	?	?	26µM	18µM
COc1cc(-c2ccc(NC(=O)CN3CCC(C)CC3)c(OC)c2)ccc1NC(=O)CN1CCC(C)CC1	?	16µM	.	?	.	.
Cc1cc(/C=N/n2cnnc2)c(C)n1-c1ccc(C(=O)O)cc1	.	.	.	.	.	.
Cc1ccc2nc(NC(=O)c3cccc(-c4cc5ccccc5oc4=O)c3)sc2c1	.	?	.	.	?	?
COC(=O)c1ccc(NC(=O)Nc2ccc(F)c(Cl)c2)cc1	.	18µM	.	?	?	?
O=C1CCCc2cc3c(ccc4ccccc43)cc21	.	.	.	18µM	.	.
Cc1ccc(/C=N/NC(=O)c2csc3c2CCCC3)cc1	2.06µM	?	?	1.3µM	?	?
CCc1nnc2cccc(Cl)n12	.	.	.	.	.	.
CC(=O)c1cccc(NC(=S)Nc2ccn(Cc3cccc4ccccc34)n2)c1	.	?	.	.	.	.
Cc1ccc(C(=O)NC(=C(Cl)Cl)S(=O)(=O)c2ccccc2)cc1	.	16µM	.	21µM	?	?
CC(=O)c1c(C)[nH]c(C(=O)N2CCN(c3cc(Cl)ccc3C)CC2)c1C	4.61µM	.	9.2µM	10.3µM	23.1µM	16.4µM
Cc1ccc(-n2c(Cc3cccn3C)nnc2SCC(=O)Nc2ccc3c(c2)OCO3)cc1	.	3.7µM	?	.	?	.
O=C(Nc1ncc(Br)s1)C(Cc1ccccc1)n1cccc1 (configuration not stated)	.	.	.	.	.	26µM
CC(C)n1c(SCC(=O)Nc2ccc(F)cc2)nnc1C1CC1	/	/	.	.	.	.
O=C(NCC(c1ccco1)N1CCc2ccccc21)C(=O)Nc1ccccc1F (configuration not stated)	15µM	16µM	?	?	.	.
Oc1c(N=NC(=S)Nc2ccccc2F)c2ccccc2n1Cc1ccccc1	?	.	.	?	.	.
Cc1ccc2nc(N(CCCN(C)C)C(=O)CCc3ccccc3)sc2c1	.	.	?	.	16µM	15µM
SMILES	KB-3-1 cytotox	KB-V1 MDR tox	SW480 rereplic	MCF10A rerep	HT1080 IDH1KD tx	HT1080NT lethal
N#CC1CN(C(c2ccccc2)c2ccccc2)C1	.	.	.	.	.	.
O=C(CCCOc1ccc(Cl)cc1Cl)Nc1cccnc1	.	18.4µM	.	.	.	.
CN1N=C2c3ccccc3CCC2C1c1ccc(Cl)cc1 (configuration not stated)	.	.	?	.	.	.
COc1ccc(-c2csc(NC(=O)c3c(C)noc3C)n2)cc1F	.	.	.	.	.	.
CCOC(=O)/C(=N\Nc1ccccc1Cl)N1CCN(C)CC1	.	?	.	.	.	.
Cc1cc(C=C2C(=O)c3ccccc3C2=O)c(C)n1-c1ccc(Cl)cc1	?	16.4µM	.	.	.	.
CC(=O)c1cccc(-c2ccnc3c2CC(C(=O)Nc2ccccc2)O3)c1 (configuration not stated)	.	21µM	/	/	.	.
C=CC(=O)N1CCC[C@@H](n2nc(-c3ccc(Oc4ccccc4)cc3)c3c(N)ncnc32)C1	?	22µM	/	/	/	/
CCOc1ccc(S(=O)(=O)Nc2ccc(C(=O)NNC(=O)c3ccncc3)cc2)cc1	.	.	.	.	.	.
CN(CC(=O)Nc1ccccc1C(F)(F)F)C(=O)Cn1c(=O)oc2ccccc21	.	.	.	.	.	.
CN(C)c1nc(C=C(C#N)C#N)c(Cl)n1-c1ccc(F)cc1	?	?	7.31µM	?	4.61µM	7.31µM
CN(Cc1nc2ccccc2c(=O)[nH]1)Cc1nc2ccsc2c(=O)[nH]1	.	.	20.6µM	.	.	.
CCCCc1nc2ccccc2c(NC(=O)CN2CCCC2)c1CCC	.	.	.	.	.	.
CCOc1ccc(-c2nc(N)ncc2-c2ccccc2)c(O)c1	14.6µM	?	.	.	?	?
CC(=O)NC(=S)Nc1cccc2c(C)cc(C)nc12	.	?	.	.	.	.
Cc1ccccc1C(=O)NC(=S)Nc1cccc(NC(=O)C(C)C)c1	.	.	.	.	.	.
Cc1oc(C(C)(C)C)cc1C(=O)N1CCN(C(c2ccccc2)c2ccccc2)CC1	.	.	?	11.6µM	?	?
Cc1ccc(C(=O)Nc2ccc(S(=O)(=O)N3CCc4ccccc4C3)cc2)o1	.	14.6µM	.	.	?	.
O=C(NCc1ccc(OC(F)(F)F)cc1)C1CC2Cn3c(nc4ccccc43)C2N1Cc1ccccc1 (configuration not stated)	.	.	.	.	.	.
CCN(CC)CCN(C(=O)/C=C/c1cccs1)c1nc2ccc(F)cc2s1	.	.	.	.	.	.
Cc1cc(F)ccc1C(O)c1ncc(-c2ccc(Cl)cc2)[nH]1 (configuration not stated)	.	.	/	/	.	.
CCOC(=O)c1sc(N)c(C(=O)Nc2ccccc2OC)c1C	?	10µM	16µM	10µM	7.3µM	?
CN(C(=O)C(C)(C)C)[C@H]1C[C@H]2c3[nH]c4ccccc4c3CCN2C(=O)[C@H]1CO	.	.	/	/	.	.

Bioassay records as filed in PubChem.
